Measurements from PubChem BioAssay (NCI).
This is part of a sample that, as a whole, favours compounds with a hit. Of some 79,000 tested, about 15% had one in any assay. Activity calls are given as the source filed them. Rule as the data show it: active = growth inhibition above about 70%; inactive = the rest.

How the values were obtained:
[1] = NCI Yeast Anticancer Drug Screen. Data for the mlh1 rad18 strain (AID 175); conditions: S. cerevisiae mlh1 rad18 strain growth inhibition, hits give high values
Procedure, shortened: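 Read-out is yeast growth inhibition, calculated against vehicle-only controls. The compound was applied to a strain engineered with DNA damage repair alterations.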

[2] = NCI Yeast Anticancer Drug Screen. Data for the rad18 strain (AID 177); conditions: S. cerevisiae rad18 mutant growth inhibition, hits give high values
Procedure, shortened: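 Growth of the mutant yeast strain after compound exposure, normalised to vehicle-only cultures.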

[3] = NCI Yeast Anticancer Drug Screen. Data for the wt1 strain (AID 149);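 also: 0% = growth of vehicle-treated wt1 cultures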; conditions: S. cerevisiae wt1 strain (SPY 50644) growth inhibition, hits give high values
Procedure, shortened: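 Compounds are added to wt1 yeast cultures. Growth is then measured. Inhibition is expressed relative to vehicle-treated controls.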

[4] = NCI Yeast Anticancer Drug Screen. Data for the rad50EPP+ strain (AID 151);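 also: 0% = growth of vehicle-treated control cultures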; conditions: S. cerevisiae rad50 mutant strain, hits give high values
Procedure, shortened: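 Compounds were applied to the rad50EPP+ yeast strain, which bears a defined DNA repair alteration, and growth inhibition was determined relative to vehicle-treated cultures.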

[5] = NCI Yeast Anticancer Drug Screen. Data for the mgt1 strain (AID 153); conditions: S. cerevisiae mgt1 mutant growth inhibition, hits give high values
Procedure, shortened: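 Strain: mgt1 yeast, one of a set carrying defined DNA damage repair or cell cycle control alterations. Compound-treated growth compared with vehicle.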

[6] = NCI Yeast Anticancer Drug Screen. Data for the rad50 strain (AID 155);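 also: 0% = growth of vehicle-only cultures of the same strain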; conditions: S. cerevisiae rad50 strain growth inhibition, hits give high values
Procedure, shortened: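 Inhibition values express reduced yeast growth in compound-treated cultures relative to vehicle-treated controls.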

[7] = NCI Yeast Anticancer Drug Screen. Data for the mec2-1 strain (AID 157); conditions: S. cerevisiae mec2-1 strain, hits give high values
Procedure, shortened: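 Strain: mec2-1 (DNA repair/cell cycle alteration). Compound exposure, then growth measured; inhibition expressed relative to vehicle.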

[8] = NCI Yeast Anticancer Drug Screen. Data for the rad14 strain (AID 159);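 also: 0% = growth of vehicle-treated control cultures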; conditions: S. cerevisiae rad14 strain growth inhibition, hits give high values
Procedure, shortened: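 A mutant yeast strain defective in DNA damage repair is treated with compound; inhibition of its growth is scored against untreated, vehicle-exposed cultures.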

[9] = NCI Yeast Anticancer Drug Screen. Data for the sgs1 mgt1 strain (AID 161);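 also: 0% = growth of cultures given vehicle only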; conditions: S. cerevisiae sgs1 mgt1 strain, hits give high values
Procedure, shortened: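 Read-out: growth inhibition vs vehicle controls. Cells: mutant yeast strain deficient in DNA damage repair.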

[10] = NCI Yeast Anticancer Drug Screen. Data for the CLN2oe strain (AID 163);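 also: 0% = growth of vehicle-only control cultures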; conditions: S. cerevisiae CLN2oe strain, hits give high values
Procedure, shortened: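 Growth of a genetically modified yeast strain is measured after compound exposure and compared with cultures given vehicle alone.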

[11] = NCI Yeast Anticancer Drug Screen. Data for the cln2 rad14 strain (AID 165);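 also: 0% = growth equal to vehicle treated cultures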; conditions: S. cerevisiae cln2 rad14 strain, hits give high values
Procedure, shortened: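 Compounds are applied to the cln2 rad14 yeast strain, and growth is then compared with that of vehicle-treated cultures to give inhibition.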

[12] = NCI Yeast Anticancer Drug Screen. Data for the bub3 strain (AID 167); conditions: S. cerevisiae bub3 mutant strain, hits give high values
Procedure, shortened: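 Steps: expose the mutant yeast strain to compound; grow alongside vehicle-treated cultures; measure growth; express inhibition against the vehicle cultures.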

[13] = NCI Yeast Anticancer Drug Screen. Data for the wt2 strain (AID 169);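 also: 0% = growth of vehicle-treated yeast cultures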; conditions: S. cerevisiae wt2 strain growth inhibition, hits give high values
Procedure, shortened: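 This strain belongs to a panel of yeast strains with defined genetic alterations in DNA damage repair or cell cycle control. Compounds are applied, and growth inhibition is measured against vehicle-treated cultures.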

[14] = NCI Yeast Anticancer Drug Screen. Data for the mlh1 strain (AID 171);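 also: 0% = growth of vehicle-treated control cultures of the same strain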; conditions: S. cerevisiae mlh1 strain growth inhibition, hits give high values
Procedure, shortened: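 Growth of the mutant yeast strain after compound exposure, expressed as inhibition relative to vehicle-only controls.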

[15] = NCI Yeast Anticancer Drug Screen. Data for the sgs1 strain (AID 173);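 also: 0% = growth of vehicle-only control cultures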; conditions: S. cerevisiae sgs1 mutant, hits give high values
Procedure, shortened: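 Growth of a yeast strain bearing a defined genetic alteration is measured after compound treatment. Inhibition is expressed relative to vehicle-only controls.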

[16] = at 5.0 µM (retest, dose inferred, filed as 0.5)
[17] = at 50.0 µM (retest, dose inferred, filed as 5.0)

Measured: growth inhibition

CC(C)OC(=O)NNc1cccc(Cl)c1
active: [1]; [17] 96% | [1]; at 50.0 µM 98% | [2]; at 11.0 µM 98% | [2]; at 33.0 µM 98% | [2]; at 100.0 µM 98%
inactive: [1]; [16] 69% | [2]; at 1.2 µM 9% | [2]; at 3.7 µM 61%

Cc1cc(C)c(S(=O)(=O)c2ccc(Cl)cc2)c(C)c1
active: [9]; at 50.0 µM 77.1% | [12]; at 50.0 µM 80.9%
inactive: [3]; at 1.2 µM -5% | [3]; at 3.7 µM -10% | [3]; at 11.0 µM -16% | [3]; at 33.0 µM -14% | [3]; at 100.0 µM -4% | [4]; at 1.2 µM -1% | [4]; at 3.7 µM 9% | [4]; at 11.0 µM 20% | [4]; at 33.0 µM 13% | [4]; at 100.0 µM 21% | [5]; at 1.2 µM -7% | [5]; at 3.7 µM -8% | [5]; at 11.0 µM -14% | [5]; at 33.0 µM -13% | [5]; at 100.0 µM -3% | [6]; at 1.2 µM 0% | [6]; at 3.7 µM 3% | [6]; [16] -7% | [6]; at 11.0 µM 6% | [6]; at 33.0 µM 8% | [6]; [17] 3% | [6]; at 50.0 µM 62.4% | [6]; at 100.0 µM 49% | [7]; at 1.2 µM -5% | [7]; at 3.7 µM -10% | [7]; [16] -5% | [7]; at 11.0 µM -16% | [7]; at 33.0 µM -16% | [7]; [17] 19% | [7]; at 50.0 µM 48% | [7]; at 100.0 µM 13% | [8]; at 1.2 µM -5% | [8]; at 3.7 µM -8% | [8]; at 11.0 µM -10% | [8]; at 33.0 µM -8% | [8]; at 100.0 µM 20% | [9]; [16] -3% | [9]; [17] 17% | [10]; at 1.2 µM -8% | [10]; at 3.7 µM -15% | [10]; at 11.0 µM -22% | [10]; at 33.0 µM -13% | [10]; at 100.0 µM -2% | [11]; [16] -9% | [11]; [17] -16% | [11]; at 50.0 µM -10.4% | [12]; at 1.2 µM -3% | [12]; at 3.7 µM 4% | [12]; [16] 5% | [12]; at 11.0 µM 11% | [12]; at 33.0 µM 19% | [12]; [17] 20% | [12]; at 100.0 µM 48% | [13]; at 1.2 µM -5% | [13]; at 3.7 µM -7% | [13]; at 11.0 µM -8% | [13]; at 33.0 µM -6% | [13]; at 100.0 µM 18% | [14]; at 1.2 µM -8% | [14]; at 3.7 µM -6% | [14]; at 11.0 µM -6% | [14]; at 33.0 µM -5% | [14]; at 100.0 µM 30% | [15]; at 1.2 µM -8% | [15]; at 3.7 µM 0% | [15]; at 11.0 µM 0% | [15]; at 33.0 µM 7% | [15]; at 100.0 µM 46% | [1]; [16] -6% | [1]; [17] 1% | [1]; at 50.0 µM 35.2%

c1ccc([P+](CCN2Cc3ccccc3C2)(c2ccccc2)c2ccccc2)cc1
inactive: [3]; at 1.2 µM -7% | [3]; at 3.7 µM 31% | [3]; at 11.0 µM 26% | [3]; at 33.0 µM 38% | [4]; at 1.2 µM -21% | [4]; at 3.7 µM -15% | [4]; at 11.0 µM -10% | [4]; at 33.0 µM -8% | [4]; at 100.0 µM 6% | [5]; at 1.2 µM -19% | [5]; at 3.7 µM 2% | [5]; at 11.0 µM 28% | [5]; at 33.0 µM 48% | [6]; at 1.2 µM 30% | [6]; at 3.7 µM 64% | [6]; [16] 64% | [6]; at 11.0 µM 61% | [6]; at 33.0 µM 61% | [6]; [17] 69% | [7]; at 1.2 µM -15% | [7]; at 3.7 µM 39% | [7]; [16] 49% | [7]; at 11.0 µM 36% | [7]; at 33.0 µM 67% | [8]; at 1.2 µM -22% | [8]; at 3.7 µM 13% | [8]; at 11.0 µM 21% | [8]; at 33.0 µM 53% | [9]; [16] 22% | [10]; at 1.2 µM 19% | [10]; at 3.7 µM 11% | [10]; at 11.0 µM 29% | [10]; at 33.0 µM 50% | [11]; [16] 23% | [11]; [17] 25% | [12]; at 1.2 µM 7% | [12]; at 3.7 µM 39% | [12]; [16] 21% | [12]; at 11.0 µM 31% | [12]; at 33.0 µM 64% | [13]; at 1.2 µM -45% | [13]; at 3.7 µM -19% | [13]; at 11.0 µM 11% | [13]; at 33.0 µM 31% | [14]; at 1.2 µM -39% | [14]; at 3.7 µM 18% | [14]; at 11.0 µM 32% | [14]; at 33.0 µM 60% | [15]; at 1.2 µM 13% | [15]; at 3.7 µM 35% | [15]; at 11.0 µM 53% | [15]; at 33.0 µM 67% | [2]; at 1.2 µM 49% | [2]; at 11.0 µM 58%
active: [3]; at 100.0 µM 95% | [5]; at 100.0 µM 95% | [6]; at 50.0 µM 72.1% | [6]; at 100.0 µM 95% | [7]; [17] 81% | [7]; at 50.0 µM 78.9% | [7]; at 100.0 µM 95% | [8]; at 100.0 µM 70% | [9]; [17] 97% | [9]; at 50.0 µM 82% | [10]; at 100.0 µM 93% | [11]; at 50.0 µM 76% | [12]; [17] 98% | [12]; at 50.0 µM 79.1% | [12]; at 100.0 µM 94% | [13]; at 100.0 µM 93% | [14]; at 100.0 µM 95% | [15]; at 100.0 µM 96% | [1]; [16] 71% | [1]; [17] 87% | [1]; at 50.0 µM 88.8% | [2]; at 3.7 µM 71% | [2]; at 33.0 µM 74% | [2]; at 100.0 µM 96%
